Most compounds without a hit are left out; they make up all but 2% or so of the library.
Shn3 3UTR inh = inhibitors of Schnurri-3 3'UTR reporter in osteoblasts. 360,000 tested, 0.52% active. Clone20 osteoblast Shn3 3'UTR firefly luciferase, 24 h. inhibition, % at 12.5 µM;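 active means mean inhibition of at least 75% with every replicate also reaching 75%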;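 further: 0% = median of neutral control wells and 100% = pilot-screen positive control compound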
CF NFkB block = cystic fibrosis NF-kB activation inhibition; KKLEB NF-kB-GFP reporter, PAF-induced, GFP fluorescence overnight; inhibition, % at 5 µM; 360,000 tested, 0.86% active;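 active means at least 50% inhibition at 5 µM, scaled per plate between neutral and stimulator controls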;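 further: PAF is a Pseudomonas aeruginosa culture filtrate used as stimulus; plate controls were PAF-stimulated DMSO wells for no effect and unstimulated DMSO wells for full effect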
PAX8 inh HTS = PAX8 transcriptional activity inhibition; RMG-I TPO-luciferase reporter, SteadyGlo, 24 h; 360,000 tested, 1.2% active; AID 652154; inhibition, % at 12.6 µM;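 active means mean replicate inhibition at least 60% with every replicate also reaching 60%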;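 further: luciferase light reporting Pax8 driven TPO promoter activity; plate controls were median of neutral control wells for no effect and mitoxantrone controls for full effect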
EWS-Fli inh = blocks EWS/Fli oncoprotein-driven transcription | A673 NR0B1-luciferase reporter, viability-normalised | inhibition, % at 12.6 µM | 350,000 tested, 0.67% active | AID 651661;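 active means mean inhibition of at least 50% after viability correction, with every replicate also passing that limit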;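 further: firefly luciferase signal divided by Alamar Blue viability fluorescence both relative to DMSO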
LGR2 antag = Drosophila LGR2 receptor signaling inhibition; HEK293 LGR2, CRE-luciferase, bursicon-stimulated, 4 h; 380,000 tested, 0.35% active; inhibition, % at 9.99 µM;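 active means drop in luminescence signal, shown as inhibition above about 50% in the replicate tests, limit read from the data, passing the limit was not always enough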;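 further: agonist challenge used bursicon conditioned medium at about half maximal strength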
KKLEB cytotox = counter-screen for CF NF-kB inhibitors: cytotoxicity. KKLEB CF airway cells viability, ATPlite luminescence, overnight; hits give low values; cells stimulated with P. aeruginosa culture filtrate. activity change (cytotoxicity), % at 5 µM. 360,000 tested, 0.36% active;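 active means corrected activity change at or below -50% at 5 µM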
* marks the source's active call; other numbers are inactive results.

`CCCCCCCNC(=O)C1(CC2CC(c3cccc(Br)c3)=NO2)CCN(C(=O)Cc2ccc(F)cc2)CC1` (stereo unspecified) gave Shn3 3UTR inh 1.7, CF NFkB block -7.0 and KKLEB cytotox -5.5.
For COc1ccc2c3c(n(C)c2c1)[C@H](CO)NCC31CCN(Cc2cc(-c3ccccc3)on2)CC1 the results were PAX8 inh HTS 82.4*, EWS-Fli inh -6.5 and LGR2 antag 4.0.
Clc1cccc(Cc2c(-c3ccco3)nc3ccc(Br)cn23)c1 was read as Shn3 3UTR inh -5.5, CF NFkB block 43.1, PAX8 inh HTS 36.3, EWS-Fli inh 18.5 and KKLEB cytotox -4.5.
Screening C[C@@H]1CN([C@@H](C)CO)C(=O)c2cc(NS(=O)(=O)c3ccc(Cl)cc3)ccc2O[C@@H](C)CCCCO[C@H]1CN(C)Cc1ccc(C(F)(F)F)cc1 returned PAX8 inh HTS 102.4*, EWS-Fli inh 20.7 and LGR2 antag 24.1.
Screening O=C(C[C@H]1CC[C@@H]2[C@H](COC[C@H](O)CN2CC2CCOCC2)O1)NCC1CCCCC1 returned PAX8 inh HTS 3.2, EWS-Fli inh -0.1 and LGR2 antag 2.4.
Screening C[C@@H]1CCCCO[C@H](CN(C)C(=O)Nc2ccccc2)[C@H](C)CN([C@H](C)CO)C(=O)c2cc(NC(=O)CCC(F)(F)F)ccc2O1 returned PAX8 inh HTS -23.3, EWS-Fli inh 1.7 and LGR2 antag -8.0.
`CCc1ccc2oc(C(=O)N3CCN(c4ccc(OC)cc4)CC3)cc(=O)c2c1` gave Shn3 3UTR inh 11.8, CF NFkB block 2.4, PAX8 inh HTS 4.8, EWS-Fli inh -0.7, LGR2 antag -10.7 and KKLEB cytotox 5.7.
Screening COc1ccc2nc(N3CCCCC3)c(/C=C3\SC(=S)NC3=O)cc2c1 returned Shn3 3UTR inh -20.4, CF NFkB block 46.6, PAX8 inh HTS -24.4, EWS-Fli inh 11.1, LGR2 antag 4.9 and KKLEB cytotox -39.5.
O=C(O)Cn1cc(/C=C/[N+](=O)[O-])c2ccccc21 was read as Shn3 3UTR inh 7.9, CF NFkB block 5.0, PAX8 inh HTS 3.9, EWS-Fli inh 5.6, LGR2 antag 0.8 and KKLEB cytotox 11.4.
CCCOc1ccccc1N/C(=N/c1nc(C)cc(C)n1)NC(=O)COc1ccc(OC)cc1 was read as Shn3 3UTR inh 91.3*, CF NFkB block 13.1 and KKLEB cytotox -20.6.
Screening COc1ccc(-c2ccc([C@@H]3[C@@H](CO)N4C(=O)CN(C(=O)c5ccccn5)C[C@H]34)cc2)cc1 returned PAX8 inh HTS -4.9, EWS-Fli inh -9.7 and LGR2 antag 7.3.
Screening Cc1cc(C2=NNC(=NC3CC3)SC2)c(C)n1Cc1ccco1 returned Shn3 3UTR inh 38.4, CF NFkB block 22.2, PAX8 inh HTS 6.4, EWS-Fli inh 71.7* and KKLEB cytotox -11.5.
Cc1nc([N+](=O)[O-])c(Br)n1CC(=O)c1ccccc1 was read as Shn3 3UTR inh 8.5, CF NFkB block 31.1 and KKLEB cytotox -7.7.
Screening O=C(NCc1ccc(F)cc1F)[C@@H]1CCCN1C(=O)[C@@H]1CCCN1 returned PAX8 inh HTS 79.7*, EWS-Fli inh 4.7 and LGR2 antag -22.0.
Cc1ccc(S(=O)(=O)N(C)C[C@H]2OCCCC[C@H](C)Oc3ccc(NS(=O)(=O)c4cccs4)cc3C(=O)N([C@H](C)CO)C[C@@H]2C)cc1 was read as PAX8 inh HTS 72.1*, EWS-Fli inh 1.2 and LGR2 antag -3.8.
Screening CCC(=O)N(C)C[C@@H]1Oc2cc(C#Cc3ccccn3)ccc2S(=O)(=O)N([C@@H](C)CO)C[C@H]1C returned EWS-Fli inh -2.6 and LGR2 antag 17.3.
`C[C@@H]1CCCCO[C@@H](CN(C)Cc2ccncc2)[C@@H](C)CN([C@H](C)CO)C(=O)c2cc(NC(=O)Nc3ccc(C(F)(F)F)cc3)ccc2O1` gave PAX8 inh HTS -33.7, EWS-Fli inh -16.4 and LGR2 antag -3.3.
Screening CC12CCC(=O)C=C1CCC1C2C(O)CC2(C)C(c3csc(N)n3)CCC12 (stereo unspecified) returned Shn3 3UTR inh 85.6*, CF NFkB block 7.3, PAX8 inh HTS -21.9, EWS-Fli inh 2.9, LGR2 antag 1.1 and KKLEB cytotox -8.3.
Screening O=C1CN(Cc2ccc(F)cc2)C[C@@H]2[C@@H](c3ccc(Br)cc3)[C@@H](CO)N12 returned PAX8 inh HTS 72.5*, EWS-Fli inh 3.7 and LGR2 antag -9.8.
`O=C(C[C@H]1CC[C@@H]2[C@H](COC[C@H](O)CN2Cc2ccc(Oc3ccccc3)cc2)O1)N1CCOCC1` gave PAX8 inh HTS 12.0, EWS-Fli inh 17.3 and LGR2 antag 0.0.
`C[C@H](CO)N1C[C@H](C)[C@@H](CN(C)C(=O)Nc2ccc3c(c2)OCO3)Oc2ccc(NC(=O)Cn3cnnn3)cc2CC1=O` gave PAX8 inh HTS -22.3, EWS-Fli inh -16.4 and LGR2 antag 20.4.
For CC(C)c1ccccc1NC(=O)Nc1nc(C(N)Cc2ccc(C(F)(F)F)cc2)cs1 (stereo unspecified) the results were Shn3 3UTR inh 98.3*, CF NFkB block 32.5, PAX8 inh HTS 21.4, EWS-Fli inh -4.5, LGR2 antag -29.9 and KKLEB cytotox -23.9.
`CCN(CC)c1ccc(NC2=C(Cl)C(=O)c3ccccc3C2=O)cc1` gave Shn3 3UTR inh 96.6*, CF NFkB block 95.9* and KKLEB cytotox -93.0*.
`C[C@H]1CN([C@@H](C)CO)C(=O)c2cc(NC(=O)Nc3ccccc3)ccc2O[C@@H]1CN(C)C(=O)Nc1ccc(C(F)(F)F)cc1` gave EWS-Fli inh 16.4 and LGR2 antag 10.0.
CCCC#Cc1ccc([C@@H]2[C@H](CO)N3CCCCN(S(=O)(=O)Cc4ccccc4)C[C@@H]23)cc1 was read as PAX8 inh HTS 116.6*, EWS-Fli inh 58.7* and LGR2 antag 5.7.
For Cc1ccc(-c2cc3c(nn2)-c2ccccc2C3=O)cc1 the results were Shn3 3UTR inh 80.5, CF NFkB block -3.2, PAX8 inh HTS 79.3*, EWS-Fli inh 83.6*, LGR2 antag 91.9* and KKLEB cytotox -74.6*.
